Experimental data reported in PubChem BioAssay.
Measured potencies and affinities stand elsewhere. Inconclusive results are not listed. Calls of active or inactive are those of the source. Unless noted, the rule behind the calls is not given here.

Assays:
[1] = RMG-1 ovarian cancer cell viability loss – cherry-pick, dose response (AID 687029;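 active = signal drop whose fitted half-maximal concentration is at most twice the top valid dose, in every test run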;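 note: cells exposed to compound for 96 hours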)
[2] = IOSE-T80 viability loss, PAX8-independent line – cell-based, cherry-pick, selectivity assay for PAX8 inhibitor project, dose response (AID 687032;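 active = fitted half-maximal concentration for viability loss no higher than twice the top valid dose, in every repeat run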;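 note: cells exposed to compound for 96 h before reading; 0% = neutral control wells and -100% = 2 µM mitoxantrone kill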)
[3] = CMV-driven luciferase expression suppression in HEK293 – cell-based, luminescence, dry powder, counter-screen for Pax8 inhibitor project, dose response (AID 743020;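 active = signal-lowering compounds whose fitted half-maximal concentration is at or below twice the top tested dose in every run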;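 note: HEK293 cells stably expressing the CMV luciferase reporter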)
[4] = general cell-killing toxicity readout – plate reader, dry powder samples, cytotoxicity control for PAX8 inhibitor project, dose response (AID 743021)
[5] = IGROV1 cell killing – plate reader, dry powder samples, PAX8 inhibitor project, dose response (AID 743043);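 note: more negative means fewer viable cells or more cytotoxicity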
[6] = OVCAR-3 cell viability loss – plate reader, dry powder samples, PAX8 inhibitor project, dose response (AID 743044); settings: max activity: at 35 µM, hits give low values unless noted
[7] = toxicity toward immortalized ovarian surface epithelium – cell-based, plate reader, dry powder samples, cytotoxicity control for PAX8 inhibitor project, dose response (AID 743045);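 note: 0% = neutral control median and -100% = positive control median; more negative values mean more cell killing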
[8] = A2780 cell killing – plate reader, dry powder samples, cytotoxicity control, dose response (AID 743046);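 note: 0% = neutral control wells and -100% = cytotoxic reference compound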
[9] = OVCAR8 cell viability loss – plate reader, dry powder samples, PAX8 project, dose response (AID 743197)

Measured: max activity

COc1ccccc1C#Cc1ccc2c(c1)O[C@H](CN(C)Cc1cccnc1)[C@H](C)CN([C@H](C)CO)S2(=O)=O
inactive: [1] | [2] | [3] | [4] | [5] | [6] -36.9% | [7] | [8]

C[C@@H]1CCCCO[C@@H](CN(C)Cc2ccc(Cl)c(Cl)c2)[C@H](C)CN([C@H](C)CO)C(=O)c2cc(NS(=O)(=O)c3ccc(F)cc3)ccc2O1
inactive: [1] | [2] | [3] | [4] | [5] | [6] -22% | [7] | [8]

Cc1ccc(S(=O)(=O)Nc2ccc3c(c2)C(=O)N([C@@H](C)CO)C[C@H](C)[C@@H](CN(C)Cc2ccc(Cl)c(Cl)c2)OCCCC[C@@H](C)O3)cc1
inactive: [1] | [2] | [3] | [4] | [5] | [6] -5.1% [at 16 µM, hits give low values] | [7] | [8]

CCCN1[C@H](C(=O)N2CCOCC2)[C@@H](CO)[C@@H]2Cn3c(ccc(/C=C/c4ccccc4)c3=O)[C@@H]21
inactive: [1] | [2] | [3] | [4] | [5] | [6] -10.3% [at 0.5 µM, hits give low values] | [7] | [8]

CS(=O)(=O)N1C[C@@H]2N[C@H](C1)[C@@H]2c1ccc(-c2ccccc2)cc1
inactive: [1] | [2] | [3] | [4] | [5] | [6] 15.8% [at 1 µM, hits give low values] | [7] | [8]

O=C(Nc1cccc(F)c1)N1CCCCN2[C@@H](CO)[C@@H](c3ccc(-c4ccncc4)cc3)[C@@H]2C1
inactive: [1] | [2] | [3] | [4] | [5] | [6] 12.6% [at 1 µM, hits give low values] | [7] | [8]

C[C@@H]1CCCCO[C@@H](CN(C)S(=O)(=O)c2cccs2)[C@H](C)CN([C@H](C)CO)C(=O)c2cc(NC(=O)Nc3ccc(C(F)(F)F)cc3)ccc2O1
inactive: [1] | [2] | [3] | [4] | [5] | [6] 9.36% [at 2.1 µM, hits give low values] | [7] | [8]

C[C@@H]1CCCCO[C@@H](CN(C)Cc2ccc(Cl)c(Cl)c2)[C@H](C)CN([C@@H](C)CO)C(=O)c2cc(NS(=O)(=O)c3ccccc3)ccc2O1
inactive: [1] | [2] | [3] | [4] | [5] | [6] -34.1% [at 0.26 µM, hits give low values] | [7] | [8]

C[C@@H]1CCCCO[C@H](CN(C)Cc2ccc3c(c2)OCO3)[C@@H](C)CN([C@@H](C)CO)C(=O)c2cc(NS(=O)(=O)c3ccc(Cl)cc3)ccc2O1
inactive: [1] | [2] | [3] | [4] | [5] | [6] -40.7% [at 16 µM, hits give low values] | [7] | [8]

Cc1ccc(S(=O)(=O)Nc2ccc3c(c2)C(=O)N([C@H](C)CO)C[C@@H](C)[C@H](CN(C)S(=O)(=O)c2ccc(Cl)cc2)OCCCC[C@H](C)O3)cc1
inactive: [1] | [2] | [3] | [4] | [5] | [6] -15.5% | [7] | [8]

C[C@@H]1CN([C@@H](C)CO)C(=O)c2c(c3ccccc3n2C)-c2ccccc2CO[C@H]1CN(C)S(=O)(=O)c1ccccc1F
inactive: [1] | [2] | [3] | [4] | [5] | [6] -17.2% [at 18 µM, hits give low values] | [7] | [8]

C[C@@H]1CCCCO[C@@H](CN(C)C(=O)Nc2ccc(C(F)(F)F)cc2)[C@H](C)CN([C@H](C)CO)C(=O)c2cc(NS(=O)(=O)c3ccccc3)ccc2O1
inactive: [1] | [2] | [3] | [4] | [5] | [6] 50.6% [at 8 µM, hits give low values] | [7] | [8]

COc1ccc(CN2[C@H](CO)[C@H]3c4ccccc4NC[C@H]32)cc1
inactive: [1] | [2] | [3] | [4] | [5] | [6] 26.6% [at 0.5 µM, hits give low values] | [7] | [8]

COCCNC(=O)C[C@@H]1C[C@H]2c3cc(NC(=O)Nc4ccc(C(F)(F)F)cc4)ccc3O[C@H]2[C@H](CO)O1
inactive: [1] | [2] | [3] | [4] | [5] | [6] -18.8% | [7] | [8]

Cc1ccc(S(=O)(=O)N(C)C[C@H]2OCCCC[C@H](C)Oc3ccc(NS(=O)(=O)c4ccc(Cl)cc4)cc3C(=O)N([C@@H](C)CO)C[C@@H]2C)cc1
inactive: [1] | [2] | [3] | [4] | [5] | [6] 10.8% [at 2.1 µM, hits give low values] | [7] | [8]

C[C@@H]1CN([C@@H](C)CO)C(=O)Cc2cc(NC(=O)Nc3ccc(C(F)(F)F)cc3)ccc2O[C@H]1CN(C)Cc1ccc(Oc2ccccc2)cc1
inactive: [1] | [2] | [3] | [4] | [5] | [6] -19.5% | [7] | [8]

C[C@H](CO)N1C[C@H](C)[C@H](CN(C)Cc2ccc(C(F)(F)F)cc2)Oc2ccc(NS(=O)(=O)c3ccc(F)cc3)cc2CC1=O
inactive: [1] | [2] | [3] | [4] | [5] | [6] 12.3% [at 16 µM, hits give low values] | [7] | [8]

COc1ccc(S(=O)(=O)Nc2ccc3c(c2)C(=O)N([C@H](C)CO)C[C@@H](C)[C@H](CN(C)S(=O)(=O)c2ccc(F)cc2)OCCCC[C@H](C)O3)cc1
inactive: [1] | [2] | [3] | [4] | [5] | [6] -24.5% | [7] | [8]

C[C@H](CO)N1C[C@H](C)[C@H](CN(C)S(=O)(=O)c2ccc(F)cc2)OCCCC[C@H](C)Oc2ccc(NC(=O)Nc3ccc(F)cc3)cc2C1=O
inactive: [1] | [2] | [3] | [4] | [5] | [6] -19% [at 16 µM, hits give low values] | [7] | [8]

CC(C)CC#Cc1ccc2c(c1)O[C@@H](CN(C)S(=O)(=O)c1ccc(F)cc1)[C@H](C)CN([C@@H](C)CO)S2(=O)=O
inactive: [1] | [2] | [3] | [4] | [5] | [6] 21.6% [at 4.2 µM, hits give low values] | [7] | [8]

CCCC#Cc1ccc([C@H]2[C@H]3CN(S(=O)(=O)Cc4ccccc4)CCCCN3[C@H]2CO)cc1
inactive: [1] | [2] | [3] | [4] | [5] | [6] -34.3% | [7] | [8]

C[C@@H]1CCCCO[C@@H](CN(C)Cc2ccc(Cl)c(Cl)c2)[C@H](C)CN([C@H](C)CO)C(=O)c2cc(NC(=O)Nc3ccc(F)cc3)ccc2O1
inactive: [1] | [2] | [3] | [4] | [5] | [6] -37% | [7] | [8]

COc1cccc(S(=O)(=O)N(C)C[C@@H]2OCc3ccccc3-c3c(n(C)c4ccccc34)C(=O)N([C@@H](C)CO)C[C@@H]2C)c1
inactive: [1] | [2] | [3] | [4] | [5] | [6] 23.2% [at 2.1 µM, hits give low values] | [7] | [8]

O=C(C[C@H]1CC[C@@H]2[C@H](COC[C@@H](O)CN2S(=O)(=O)c2cccc(Cl)c2)O1)Nc1ccc(-c2ccccc2)cc1
inactive: [1] | [2] | [3] | [4] | [5] | [6] -18.4% | [7] | [8]

O=C(C[C@H]1C[C@@H]2c3cc(NS(=O)(=O)c4ccc(F)cc4)ccc3O[C@@H]2[C@@H](CO)O1)NCc1ccc(-c2ccccc2)cc1
inactive: [1] | [2] | [3] | [4] | [5] | [6] -28.3% | [7] | [8]

C[C@H]1CCCCO[C@H](CN(C)Cc2ccc(Cl)c(Cl)c2)[C@@H](C)CN([C@@H](C)CO)C(=O)c2cc(NC(=O)Nc3ccccc3)ccc2O1
inactive: [1] | [2] | [3] | [4] | [5] | [6] -18.6% | [7] | [8]

COc1ccc(-c2ccc3c(c2)[C@@H]2[C@@H](CCN2C(=O)C2CCCC2)[C@H](CO)N3C)cc1
inactive: [1] | [2] | [3] | [4] | [5] | [6] -19.3% [at 18 µM, hits give low values] | [7] | [8]

C[C@H](CO)N1C[C@H](C)[C@H](CN(C)Cc2ccc(C(F)(F)F)cc2)OCCCC[C@H](C)Oc2ccc(NC(=O)c3ccccc3)cc2C1=O
inactive: [1] | [2] | [3] | [4] | [5] | [6] -59.7% | [7] | [8]

C[C@@H]1CN([C@@H](C)CO)C(=O)c2cc(NC(=O)Nc3ccc(C(F)(F)F)cc3)ccc2O[C@@H](C)CCCCO[C@@H]1CN(C)Cc1ccccc1
inactive: [1] | [2] | [3] | [4] | [5] | [6] -20.5% [at 16 µM, hits give low values] | [7] | [8]

N#Cc1cccc(-c2ccc3c(c2)[C@@H]2[C@@H](CCN2C(=O)C2CCCCC2)[C@@H](CO)N3)c1
inactive: [1] | [2] | [3] | [4] | [5] | [6] 11.5% [at 16 µM, hits give low values] | [7] | [8]

C[C@@H]1CN([C@H](C)CO)C(=O)c2cc(NC(=O)Nc3ccc(C(F)(F)F)cc3)ccc2O[C@@H](C)CCCCO[C@H]1CN(C)Cc1ccc(Cl)c(Cl)c1
inactive: [1] | [2] | [3] | [4] | [5] | [6] 8.01% [at 8 µM, hits give low values] | [7] | [8] | [9]
